For test [1], the target named is Lysosomal acid glucosylceramidase (Homo sapiens) (UniProt P04062). Kind of test: Glucocerebrosidase-p2 (AID 348; in the data active means potency below about 10 µM; further: potency means the concentration at half of the fitted maximal effect). As to conditions: purified GBA, blue fluorogenic substrate, 40 min. The procedure, abridged: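 Normal human glucocerebrosidase (0.2 nM) with blue fluorogenic substrate (80 uM final) in citrate/phosphate pH 5.9 with 10mM sodium taurocholate, 0.01% tween-20; 40 min RT, NaOH/glycine stop; fluorescence Ex 365/Em 440; AC50 from a titration from 0.6 nM upwards.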

Test [2] is described as follows: AP1 Signaling Pathway (AID 357).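 Further: ME-180 reporter cells stimulated with EGF at its EC50 level; on the % scale 0 is the no-effect control and ±100 the full control effect.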 The following applies: ME-180 AP-1-bla reporter, EGF-induced, beta-lactamase ratio, 5 h; at 7.69 µM (top of the series) unless noted. The gist of the method: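 Beta-lactamase reporter under AP-1 response element, ME-180 background. Stimulus: EC50 EGF. Compound exposure 5 h, 37 °C. Detection: CCF4, 2.5 h RT, 460/530 nm. Values: AC50 from titration.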

A short description of test [3]: NFAT Signaling Pathway (AID 444).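 Further: carbachol stimulus at about its EC50 of 1 µM final; on the % scale 0 is the no-effect control and ±100 the full control effect.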 The following applies: Jurkat NFAT-bla M1, carbachol, beta-lactamase ratio, 5 h; at 7.69 µM (top of the series) unless noted. The gist of the method: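 Jurkat cells carrying an NFAT-driven β-lactamase reporter and co-transfected muscarinic M1 receptor were treated with compound plus carbachol (1 uM final, an EC50 level) for 5 h at 37 °C. CCF4 loading followed for 1 h at RT; 460/530 nm ratio gave %activity.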

Test [4] is described as follows: Stat Signaling Pathway (AID 446).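 Further: ME-180 cervical cancer cells given 40 pM IL-6 alongside compound; SIE-controlled beta-lactamase reporter measured as 460/530 nm FRET emission ratio; on the % scale 0 is the no-effect control and ±100 the full control effect.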 As to conditions: ME-180 (cervical carcinoma) SIE beta-lactamase reporter, IL-6 stimulated, 5 h; at 7.69 µM (top of the series) unless noted. The gist of the method: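 FRET read-out (405 nm excitation, 460/530 nm emission) of a beta-lactamase reporter under a STAT-inducible element in ME-180 cervical carcinoma cells. Cells with compound receive 40 pM IL-6 for 5 h. Values are normalised to AC90 stimulation and AC90 JAK-inhibitor controls.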

For test [5], the target named is Glucocorticoid receptor (Homo sapiens) (UniProt P04150). As to the kind of experiment: GR-EFC Redistribution (AID 451; calls by dose curve; further: potency means the concentration at half of the fitted maximal effect). As to conditions: CHO-K1 GR-EFC translocation, beta-gal luminescence, 2 h. The procedure, abridged: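 CHO-K1 cells stably expressing nuclear-localized β-gal enzyme acceptor and GR fused C-terminally to the enzyme donor fragment; ligand-driven nuclear translocation restores β-gal by complementation. Compounds titrated up to 46 uM final, 2 h at 37 °C; luminescence read.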

In test [6] the target is Mitogen-activated protein kinase 10 (Mus musculus) (UniProt Q61831). As to the kind of experiment: JNK3 AlphaScreen Assay (AID 530).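 Further: kinase came from lysate of stimulated human HepG2 cells; on the % scale 0 is the no-effect control and ±100 the full control effect.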 As to conditions: JNK3 lysate, c-Jun phosphorylation; series mostly up to 57.1 µM. The procedure, abridged: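 Phosphorylation of biotinylated GST-cJun(1-79) at Ser73 is measured by AlphaScreen proximity luminescence. Enzyme is JNK3 in HepG2 lysates activated with interleukin-1beta and tumor necrosis factor alpha; ATP is 10 uM final.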
On the technique in general: In Alpha technology, singlet oxygen from a donor bead excites a nearby acceptor bead.

Test [7] deals with 3',5'-cyclic-AMP phosphodiesterase 4B (Homo sapiens) (UniProt Q07343). Kind of test: qHTS Assay for Inhibitors of PDE-IV (AID 607; active means well fitted activation curve with a large enough effect in the main read-out, with a control signal flat, not every such curve was filed as active; further: % of control where 0% means no effect). As to conditions: HEK293 ACTOne CNG channel cells, membrane potential fluorescence; series mostly up to 22.9 µM. The gist of the method:
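Cell-based read-out of cAMP via a modified cyclic nucleotide-gated channel and membrane potential dye (535/590 nm) in HEK293 cells expressing PDE4 endogenously. Compounds tested up to 22.9 uM final; 100 uM RO 20-1724 reference.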
(Quantitative high-throughput screening tests each substance at several concentrations.)

A short description of test [8]: qHTS Assay for Lipid Storage Modulators (AID 1519; calls by dose curve). As to conditions: Drosophila S3 cells, BODIPY lipid droplet/cell ratio, laser cytometry, cells loaded with oleic acid; for activity change, negative = inhibition: at 57.5 µM (top of the series). The procedure, abridged:
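Cells seeded at 5,000 per well were treated with compounds over a concentration series and loaded with oleic acid (400 uM, as added). Lipid droplet fluorescence (488 nm excitation, 500-530 nm channel) was read by laser-scanning cytometry and normalized to 20 uM Triacsin C.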

Test [9] in a line: Primary qHTS for small molecule stabilizers of the endoplasmic reticulum resident proteome: Secreted ER Calcium Modulated Protein (SERCaMP) assay (AID 1508630; active means well fitted inhibition curve with a large enough effect; further: on the % scale 0 is the no-effect control and ±100 the full control effect). As to conditions: SH-SY5Y GLuc-SERCaMP (Gaussia luciferase released on ER calcium loss) secretion, thapsigargin, luminescence; series mostly up to 38.4 µM. The procedure, abridged:
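The SH-SY5Y reporter protocol was run at 3 concentrations up to 38.3 uM (primary) or 11 concentrations (follow-up): 16 h compound, 100 nM thapsigargin for 4 h, then extracellular luciferase luminescence.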

Setting [10] is: measured here: cell count channel max response.
The mark [11] stands for this setting: measured here: lipid channel max response.

Each structure is given as a SMILES string. Inconclusive results are not listed. Activity calls are given as the source filed them. Unless noted, the call rests on the fitted dose curve; in most records, active means well fitted curve in either direction with a large enough effect (not every such curve was filed as active); inconclusive means small, poorly fitted or top-dose-only effect, or another doubt; inactive means flat fitted curve, though single readings scatter.

Sequence of 3',5'-cyclic-AMP phosphodiesterase 4B (Homo sapiens) (Q07343 whole entry, looked up): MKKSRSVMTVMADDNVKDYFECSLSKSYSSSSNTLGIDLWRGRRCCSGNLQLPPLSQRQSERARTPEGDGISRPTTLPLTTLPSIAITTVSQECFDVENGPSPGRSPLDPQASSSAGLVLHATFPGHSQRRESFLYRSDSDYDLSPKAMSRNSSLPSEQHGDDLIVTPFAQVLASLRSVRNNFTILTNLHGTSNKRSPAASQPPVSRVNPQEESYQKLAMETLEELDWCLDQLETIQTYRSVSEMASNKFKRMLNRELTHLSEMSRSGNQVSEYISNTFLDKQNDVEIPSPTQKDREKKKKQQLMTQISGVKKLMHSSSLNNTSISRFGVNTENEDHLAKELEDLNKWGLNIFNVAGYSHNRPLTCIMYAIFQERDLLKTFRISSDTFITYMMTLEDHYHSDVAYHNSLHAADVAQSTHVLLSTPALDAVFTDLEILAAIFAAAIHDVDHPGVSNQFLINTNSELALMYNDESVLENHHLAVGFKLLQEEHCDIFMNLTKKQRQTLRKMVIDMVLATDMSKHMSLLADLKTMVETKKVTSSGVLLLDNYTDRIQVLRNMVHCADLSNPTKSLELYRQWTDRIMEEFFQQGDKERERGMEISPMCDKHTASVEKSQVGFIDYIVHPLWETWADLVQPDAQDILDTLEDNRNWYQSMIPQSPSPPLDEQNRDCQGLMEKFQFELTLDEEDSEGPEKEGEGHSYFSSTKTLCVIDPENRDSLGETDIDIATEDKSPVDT
Sequence of Lysosomal acid glucosylceramidase (Homo sapiens) (P04062 whole entry, looked up): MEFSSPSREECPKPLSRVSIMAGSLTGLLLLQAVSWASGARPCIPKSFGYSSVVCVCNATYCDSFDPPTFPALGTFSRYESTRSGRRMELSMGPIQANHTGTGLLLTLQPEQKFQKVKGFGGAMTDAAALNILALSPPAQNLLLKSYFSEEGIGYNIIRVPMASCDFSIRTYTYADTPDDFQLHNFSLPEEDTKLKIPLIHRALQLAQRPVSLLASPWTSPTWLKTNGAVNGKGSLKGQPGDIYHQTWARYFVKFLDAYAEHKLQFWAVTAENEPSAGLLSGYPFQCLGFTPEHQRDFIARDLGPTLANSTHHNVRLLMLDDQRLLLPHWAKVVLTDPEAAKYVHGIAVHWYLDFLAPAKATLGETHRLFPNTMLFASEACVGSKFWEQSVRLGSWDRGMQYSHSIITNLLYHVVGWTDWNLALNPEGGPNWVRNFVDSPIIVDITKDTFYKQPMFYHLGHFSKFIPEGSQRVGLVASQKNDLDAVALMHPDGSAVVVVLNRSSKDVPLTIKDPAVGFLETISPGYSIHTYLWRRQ
Sequence of Glucocorticoid receptor (Homo sapiens) (P04150 whole entry, looked up, the tested form may be a part): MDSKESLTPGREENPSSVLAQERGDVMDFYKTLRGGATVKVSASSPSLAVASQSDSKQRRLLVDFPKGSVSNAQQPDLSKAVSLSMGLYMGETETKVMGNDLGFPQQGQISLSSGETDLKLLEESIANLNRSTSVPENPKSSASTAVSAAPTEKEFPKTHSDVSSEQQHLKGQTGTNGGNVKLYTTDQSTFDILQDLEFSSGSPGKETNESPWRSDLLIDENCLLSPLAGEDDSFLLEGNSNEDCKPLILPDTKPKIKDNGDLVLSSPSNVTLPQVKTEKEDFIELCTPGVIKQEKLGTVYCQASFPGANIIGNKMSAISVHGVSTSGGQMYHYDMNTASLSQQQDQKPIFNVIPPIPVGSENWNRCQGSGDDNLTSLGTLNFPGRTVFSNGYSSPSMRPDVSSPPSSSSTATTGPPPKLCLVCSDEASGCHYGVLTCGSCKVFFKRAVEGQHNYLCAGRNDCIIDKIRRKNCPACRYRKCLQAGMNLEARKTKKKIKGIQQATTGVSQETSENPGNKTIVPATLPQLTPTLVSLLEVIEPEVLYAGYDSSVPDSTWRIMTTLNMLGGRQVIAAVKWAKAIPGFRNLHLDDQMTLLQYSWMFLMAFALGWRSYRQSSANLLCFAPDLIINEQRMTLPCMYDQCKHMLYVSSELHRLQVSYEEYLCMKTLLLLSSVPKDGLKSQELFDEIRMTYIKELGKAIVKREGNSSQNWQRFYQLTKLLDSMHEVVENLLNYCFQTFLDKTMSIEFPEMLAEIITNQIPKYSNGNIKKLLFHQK

For `O=C(c1csnn1)N1CCC[C@@]2(CCN(Cc3cc(C(F)(F)F)cc(C(F)(F)F)c3)C2)C1`, the Potency in test [1] was > 11.4 µM (inactive); in [5] it was > 46 µM (inactive). The activity change, negative = inhibition in [2] was -0.847% (inactive); in test [3], 2.05% (inactive); in test [8] it was 5.01% (inactive). The activity, negative = inhibition in test [4] was -8.74% (inactive). In addition, the Potency result in [6] and in test [7] was “inactive” each time. The max response in [8] (setting [10]) is 20.3%; in test [8] (setting [11]), 22.1%. Also, the result in test [9] was inactive.
As to `CC(=O)N1CCC2(CC1)CCN(c1ncccn1)CC2`, the values for the Potency in test [1] and in test [5] were > 11.4 µM (inactive) and > 46 µM (inactive), respectively. The activity change, negative = inhibition in test [2] was -16.8% (inactive); in test [3] it was -1.48% (inactive); in [8], 4.77% (inactive). Moreover, the activity, negative = inhibition in test [4] is 10.5% (inactive). For the same compound, the Potency result in test [6] and in test [7] was “inactive” in each case. Further, the max response was found to be 8.06% in test [8] (setting [10]) and 17.2% in test [8] (setting [11]). Also, in test [9], the result was inactive.
With `COc1ccc(C(=O)N2CCC[C@@]3(CCN(Cc4ccncc4)C3)C2)cc1`, the values for the Potency in test [1] and in test [5] were > 11.4 µM (inactive) and > 46 µM (inactive), respectively. The figures for the activity change, negative = inhibition in test [2], in test [3] and in test [8] were -9.73% (inactive), 4.96% (inactive) and 5.81% (inactive), respectively. Besides, the activity, negative = inhibition in [4] was 2.52% (inactive). The Potency result in [6] and in test [7] was “inactive” throughout. The max response in test [8] (setting [10]) was found to be 16.4%; in [8] (setting [11]), 25.6%. For the same compound, the outcome in test [9] was inactive.
Turning to `O=C(c1csnn1)N1CCC2(CC1)CCN(c1cccc(-c3ccccc3)c1)CC2`, the figures for the Potency in test [1] and in test [5] were > 11.4 µM (inactive) and > 46 µM (inactive), respectively. Moreover, the activity change, negative = inhibition was -21.7% (inactive) in test [2], 22.2% (inactive) in [3] and -6.94% (inactive) in test [8]. Besides, the activity, negative = inhibition in test [4] was -14.3% (inactive). Also, the Potency result in test [6] and in test [7] was “inactive” each time. For the same compound, the max response in test [8] (setting [10]) is 9.03%; in test [8] (setting [11]) it was 3.45%. In addition, the outcome in test [9] was inactive.
As for `O=C(Nc1cccc(F)c1)N1CC[C@@]2(CCCN(C(=O)c3ccncc3)C2)C1`, the Potency is > 11.4 µM (inactive) in [1] and > 46 µM (inactive) in test [5]. For the same compound, the values for the activity change, negative = inhibition in test [2], in test [3] and in test [8] were -4.21% (inactive), 9.18% (inactive) and 5.32% (inactive), respectively. For the same compound, the activity, negative = inhibition in test [4] was -6.29% (inactive). For the same compound, the Potency result in test [6] and in test [7] was “inactive” throughout. In addition, the figures for the max response in [8] (setting [10]) and in test [8] (setting [11]) were 15.8% and 23.2%, respectively. For the same compound, the outcome in [9] was inactive.
Turning to `O=C(c1csnn1)N1CCC2(CCCN(c3cccc(-c4ccccc4)c3)C2)CC1`, the Potency in test [1] is > 11.4 µM (inactive); in test [5], > 46 µM (inactive). Moreover, the results for the activity change, negative = inhibition in test [2], in test [3] and in test [8] were -12.3% (inactive), -13.8% (inactive) and -16.4% (inactive), respectively. Besides, the activity, negative = inhibition in test [4] is -5.72% (inactive). The Potency entry in test [6] and in test [7] was “inactive” throughout. The figures for the max response in [8] (setting [10]) and in [8] (setting [11]) were 9.62% and -3.2%, respectively. The result in test [9] was inactive.
As to `Cc1noc(C)c1C(=O)N1CCC[C@@]2(CCN(c3ccccn3)C2)C1`, the Potency in test [1] was > 11.4 µM (inactive); in test [5], > 46 µM (inactive). For the same compound, the activity change, negative = inhibition in test [2] was -5.91% (inactive); in test [3], -10.2% (inactive); in [8] it was -1.14% (inactive). Further, the activity, negative = inhibition in [4] is -3.33% (inactive). For the same compound, the Potency entry in test [6] and in [7] was “inactive” each time. The max response worked out at 20% in test [8] (setting [10]) and 24.9% in [8] (setting [11]). For the same compound, the outcome in test [9] was inactive.
As to `COc1ccc(NC(=O)N2CC[C@@]3(CCCN(C(=O)c4ccco4)C3)C2)cc1`, the Potency is > 11.4 µM (inactive) in [1] and > 46 µM (inactive) in test [5]. In addition, the activity change, negative = inhibition in [2] was -13.2% (inactive); in [3] it was -7.9% (inactive); in test [8] it was 2.86% (inactive). Besides, the activity, negative = inhibition in test [4] was 13.8% (inactive). Also, the Potency entry in test [6] and in test [7] was “inactive” in each case. Besides, the max response in [8] (setting [10]) turned out to be 9.78%; in [8] (setting [11]), 12.5%. In addition, the outcome in [9] was inactive.
Take `O=C(c1ccco1)N1CCC[C@@]2(CCN(c3ncccn3)C2)C1`: the Potency is > 11.4 µM (inactive) in [1] and > 46 µM (inactive) in test [5]. The activity change, negative = inhibition in test [2] is -6.68% (inactive); in test [3], -7.21% (inactive); in test [8], 3.43% (inactive). For the same compound, the activity, negative = inhibition in test [4] was -5.91% (inactive). For the same compound, the Potency entry in test [6] and in test [7] was “inactive” throughout. The max response in [8] (setting [10]) was 17.7%; in [8] (setting [11]), 23.3%. The outcome in test [9] was inactive.
Consider `CC(C)CN1CC[C@@]2(CCCN(C(=O)c3cccc(F)c3)C2)C1`, for which the figures for the Potency in test [1] and in test [5] were > 11.4 µM (inactive) and > 46 µM (inactive), respectively. Besides, the activity change, negative = inhibition in test [2] is -9.55% (inactive); in [3], -0.696% (inactive); in [8], 1.5% (inactive). Besides, in test [4], the activity, negative = inhibition is 6.14% (inactive). Also, the Potency result in test [6] and in [7] was “inactive” in each case. In addition, the max response amounted to 13.4% in test [8] (setting [10]) and 19.5% in [8] (setting [11]). The outcome in [9] was inactive.
In the case of `COC(=O)N1CCC2(CCN(C(=O)Nc3cccc(C#N)c3)CC2)CC1`, the Potency in test [1] was > 11.4 µM (inactive); in test [5], > 46 µM (inactive). For the same compound, the activity change, negative = inhibition is -20.7% (inactive) in test [2], 4.12% (inactive) in [3] and -0.883% (inactive) in test [8]. The activity, negative = inhibition in test [4] was 7.14% (inactive). Besides, the Potency entry in test [6] and in test [7] was “inactive” in each case. Further, the max response in [8] (setting [10]) turned out to be 12.6%; in [8] (setting [11]) it was 14%. In test [9], the result was inactive.
As to `COc1ccc(NC(=O)N2CC[C@@]3(CCCN(C(=O)c4ccncc4)C3)C2)cc1`, the Potency was > 11.4 µM (inactive) in test [1] and > 46 µM (inactive) in [5]. In addition, the activity change, negative = inhibition is -25.1% (inactive) in test [2], 16.8% (inactive) in test [3] and 2.47% (inactive) in test [8]. Further, the activity, negative = inhibition in [4] was 5.11% (inactive). Also, the Potency entry in test [6] and in test [7] was “inactive” throughout. For the same compound, the max response in test [8] (setting [10]) is 0.213%; in test [8] (setting [11]), 7.4%. For the same compound, the result in test [9] was inactive.
In the case of `O=S(=O)(c1ccccc1)N1CCC2(CC1)CN(c1ccccc1)C2`, the Potency in [1] was > 11.4 µM (inactive); in test [5], > 46 µM (inactive). Also, the activity change, negative = inhibition in test [2] was 3.38% (inactive); in test [3], 8.23% (inactive); in [8], 4.76% (inactive). In addition, the activity, negative = inhibition in test [4] is -6.85% (inactive). Moreover, the Potency result in test [6] and in [7] was “inactive” each time. The max response in [8] (setting [10]) worked out at 12.5%; in test [8] (setting [11]), 18.4%. The outcome in [9] was inactive.

For the origin of these results see PubChem BioAssay (NCATS).
